Test results taken from PubChem BioAssay (Tox21).
“And” between values parts separate entries of the source, which are not always exact repeats. Equal values may be shown once. Inconclusive results are not listed. A call without a number means that no potency is given here. Some compounds were tested as several samples or in several runs, with calls that do not always agree. The source made the active and inactive calls. Unless noted, the call rests on the fitted dose curve; in most records, active means well fitted curve in the direction sought with a large enough effect in the repeat runs; inconclusive means weak or mixed curves; inactive means no such curve, though single readings can be large; an effect the other way counts as inactive or inconclusive.

Legend:
[1] = qHTS assay to identify aromatase inhibitors - cell viability counter screen (AID 743084);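 further: cells stimulated with testosterone during compound exposure; nearly all actives have a fitted effect of over 55% in size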
[2] = biological target: Aryl hydrocarbon receptor (Homo sapiens) (UniProt P35869); experiment: qHTS assay to identify small molecule that activate the aryl hydrocarbon receptor (AhR) signaling pathway (AID 743085); further: nearly all actives have a fitted effect of over 15% in size; further: potency means the concentration at half of the fitted maximal effect;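 on activation: HG2L7.5c1 human HepG2 liver cells with stably integrated DRE-driven firefly reporter; series mostly up to about 70 µM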
Procedure, shortened: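 HepG2 cells (HG2L7.5c1) stably carrying a firefly luciferase reporter driven by 20 dioxin responsive elements were exposed to compound for 24 h at 37C after a 5 h settling period; luminescence rise (ONE-Glo) indicated activation.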

[3] = qHTS assay to identify small molecule that activate the aryl hydrocarbon receptor (AhR) signaling pathway - cell viability counter screen (AID 743086);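 further: HepG2 liver cells carrying the AhR DRE luciferase reporter; series mostly up to about 70 µM; nearly all actives have a fitted effect of over 45% in size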
Procedure, shortened: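 Cytotoxicity counter screen: CellTiter-Fluor signal (30 min, 37 C) in 4000 HepG2 cells/well carrying the DRE-luciferase reporter, following 24 h compound exposure at 37 C.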

[4] = biological target: Peroxisome proliferator-activated receptor gamma (Homo sapiens) (UniProt P37231); experiment: qHTS assay to identify small molecule agonists of the peroxisome proliferator-activated receptor gamma (PPARg) signaling pathway (AID 743094; active means well fitted activation curve with a large enough effect in the signal ratio in the repeat runs, not every such curve was filed as active; the % refers to the signal ratio)
Procedure, shortened: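 HEK293H PPARg-bla cells, 5 h settle at 37C/5% CO2; compound (DMSO) 17 h, 37C; B/G FRET substrate 1 h RT; fluorescence intensity read-out. qHTS format.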

[5] = biological target: Peroxisome proliferator-activated receptor gamma (Homo sapiens) (UniProt P37231); experiment: qHTS assay to identify small molecule antagonists of the peroxisome proliferator-activated receptor gamma (PPARg) signaling pathway (AID 743191; calls by dose curve; further: series mostly up to about 63 µM; nearly all actives have a fitted effect of over 30% in size)
Procedure, shortened: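 Beta-lactamase reporter under UAS control in HEK293H PPARg-bla cells; compound treatment 17 h at 37C. Read-out: fluorescence intensity after 1 h room-temperature incubation with LiveBLAzer B/G FRET substrate.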

[6] = qHTS assay to identify small molecule antagonists of the peroxisome proliferator-activated receptor gamma (PPARg) signaling pathway - cell viability counter screen (AID 743194); further: nearly all actives have a fitted effect of over 55% in size
Procedure, shortened: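 Viability was measured as CellTiter-Glo luminescence in GeneBLAzer PPARg UAS-bla HEK293H cells. These cells had been exposed 17 h at 37 C to compounds together with rosiglitazone at 50 nM final, with the beta-lactamase readout taken in the same wells.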

[7] = qHTS assay for small molecule agonists of the antioxidant response element (ARE) signaling pathway - cell viability counter screen (AID 743203; calls by dose curve; further: nearly all actives have a fitted effect of over 55% in size)
Procedure, shortened: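 Luminescence read-out (CellTiter-Glo, 30 min at room temperature) measured cell viability in the same wells as the ARE beta-lactamase reporter. HepG2 ARE-bla cells were treated with compounds for 16 hrs at 37C/5% CO2.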

[8] = qHTS assay for small molecule activators of the heat shock response signaling pathway - cell viability counter screen (AID 743209); further: nearly all actives have a fitted effect of over 50% in size
Procedure, shortened: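 HSE-bla HeLa; 1500 cells/well; overnight 37 C, 5% CO2; compound 5 h 37 C; LiveBLAzer B/G substrate 2.5 h RT; CellTiter-Glo 30 min RT; luminescence.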

[9] = qHTS assay for small molecule activators of the heat shock response signaling pathway (AID 743210; active means well fitted activation curve with a large enough effect in the signal ratio in the repeat runs, with a control signal flat, not every such curve was filed as active; the % refers to the signal ratio;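 further: HeLa cells with beta-lactamase reporter driven by heat shock elements; series mostly up to about 63 µM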)
Procedure, shortened: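 Fluorescence from a cleaved B/G FRET substrate (2.5 h, room temp) reports HSE-driven beta-lactamase in HeLa cells treated 5 h at 37 C with DMSO-dissolved compounds.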

[10] = qHTS assay for small molecule agonists of the antioxidant response element (ARE) signaling pathway (AID 743202; active means well fitted activation curve with a large enough effect in the signal ratio in the repeat runs, not every such curve was filed as active; the % refers to the signal ratio)
Procedure, shortened: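 Beta-lactamase reporter activity, read as fluorescence intensity, reflects ARE/Nrf2 pathway induction in HepG2 cells after 16 h compound exposure at 37 C; substrate loading was 2 h at room temperature.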

Sequence of Aryl hydrocarbon receptor (Homo sapiens) (P35869 whole entry, looked up): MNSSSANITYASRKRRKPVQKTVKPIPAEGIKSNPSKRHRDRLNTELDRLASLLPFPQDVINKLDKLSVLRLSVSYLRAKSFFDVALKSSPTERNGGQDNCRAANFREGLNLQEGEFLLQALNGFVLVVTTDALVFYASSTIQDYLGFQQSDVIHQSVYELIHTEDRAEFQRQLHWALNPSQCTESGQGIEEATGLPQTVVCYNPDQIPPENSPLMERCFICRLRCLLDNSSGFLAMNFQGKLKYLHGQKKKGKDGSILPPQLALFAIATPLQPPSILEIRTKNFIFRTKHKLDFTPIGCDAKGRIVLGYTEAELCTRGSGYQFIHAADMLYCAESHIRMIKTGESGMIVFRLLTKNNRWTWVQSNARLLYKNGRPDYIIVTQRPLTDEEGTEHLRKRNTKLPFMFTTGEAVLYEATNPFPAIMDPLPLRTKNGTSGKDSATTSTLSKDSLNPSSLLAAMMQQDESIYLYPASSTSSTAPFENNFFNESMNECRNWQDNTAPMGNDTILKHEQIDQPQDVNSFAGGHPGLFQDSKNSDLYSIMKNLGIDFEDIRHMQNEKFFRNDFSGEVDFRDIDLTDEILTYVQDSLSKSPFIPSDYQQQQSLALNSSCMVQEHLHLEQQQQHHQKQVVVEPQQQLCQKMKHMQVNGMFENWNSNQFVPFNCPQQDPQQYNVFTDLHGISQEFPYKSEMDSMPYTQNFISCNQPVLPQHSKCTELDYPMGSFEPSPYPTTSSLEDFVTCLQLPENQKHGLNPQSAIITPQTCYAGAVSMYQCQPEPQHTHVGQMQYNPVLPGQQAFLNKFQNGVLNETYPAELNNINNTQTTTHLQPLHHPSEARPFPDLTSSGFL
Sequence of Peroxisome proliferator-activated receptor gamma (Homo sapiens) (P37231 whole entry, looked up): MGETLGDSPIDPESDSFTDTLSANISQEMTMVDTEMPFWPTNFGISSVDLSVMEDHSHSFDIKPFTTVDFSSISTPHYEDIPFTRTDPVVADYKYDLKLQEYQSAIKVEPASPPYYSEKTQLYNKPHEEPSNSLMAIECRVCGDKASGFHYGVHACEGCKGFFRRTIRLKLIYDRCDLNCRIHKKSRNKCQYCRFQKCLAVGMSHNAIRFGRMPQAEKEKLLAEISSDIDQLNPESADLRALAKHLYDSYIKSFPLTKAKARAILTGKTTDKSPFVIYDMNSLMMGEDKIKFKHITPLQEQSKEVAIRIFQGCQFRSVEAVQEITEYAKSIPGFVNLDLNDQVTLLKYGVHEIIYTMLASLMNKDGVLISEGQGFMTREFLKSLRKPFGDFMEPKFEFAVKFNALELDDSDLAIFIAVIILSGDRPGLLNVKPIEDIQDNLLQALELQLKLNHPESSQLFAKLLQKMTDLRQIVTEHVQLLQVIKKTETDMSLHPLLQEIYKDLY

SMILES	Potency [1]	Potency [2]	Potency [3]	outcome [4]	Potency [5]	outcome [6]	Potency [7]	outcome [8]	outcome [9]	Potency [10]
CCc1nccnc1CC	inactive	inactive	inactive	inactive	inactive	inactive	inactive	inactive	inactive	–
C=C(C)CS(=O)(=O)O	inactive	inactive	inactive	inactive	inactive	inactive	inactive	inactive	–	–
FC1(F)C(F)(F)C(F)(F)C2(F)C(F)(F)C(F)(F)C(F)(F)C(F)(F)C2(F)C1(F)F (stereo not drawn)	inactive	inactive	inactive	inactive	inactive	inactive	–	inactive	inactive	–
CC(C)c1cc2c(cc1S(=O)(=O)O)[C@@]1(C)CCC[C@@](C)(C(=O)O)[C@@H]1CC2	inactive	inactive	inactive	inactive	inactive	inactive	inactive	–	inactive	inactive
N=c1nc(N2CCCCC2)cc(N)n1O	inactive	inactive	inactive	inactive	inactive	inactive	inactive	inactive	–	–
C[C@@H]1CCN(C(=O)[C@H](CCCN=C(N)N)NS(=O)(=O)c2cccc3c2NC[C@H](C)C3)[C@@H](C(=O)O)C1	inactive	inactive	inactive	inactive	inactive	inactive	inactive	inactive	inactive	–
O=C1CCCC(=O)C1	inactive	inactive	inactive	inactive	inactive	inactive	inactive	inactive	–	–
CCCCCCCCCCCC	inactive	inactive	inactive	inactive	inactive	inactive	inactive	inactive	–	–
CCCC(=O)O[C@]1(C(=O)CO)CC[C@H]2[C@@H]3CCC4=CC(=O)CC[C@]4(C)[C@H]3[C@@H](O)C[C@@]21C	inactive	inactive	inactive	inactive	inactive	inactive	inactive	inactive	inactive	–
O=C(O)CCCc1ccccc1	inactive	inactive	inactive	inactive	inactive	inactive	inactive	inactive	–	–
CC(=O)CC(C)(C)C1CCCCC1	inactive	inactive	inactive	inactive	inactive	inactive	inactive	inactive	inactive	–
CC(C)NC(=O)NC(C)C	inactive	inactive	inactive	inactive	inactive	inactive	inactive	inactive	inactive	–
FC(F)OC(Cl)C(F)(F)F (stereo not drawn)	inactive	inactive	inactive	inactive	inactive	–	inactive	inactive	–	inactive
O=C(CCCN1CCN(c2ccccn2)CC1)c1ccc(F)cc1	inactive	inactive	inactive	inactive	inactive	inactive	inactive	inactive	inactive	–
Cc1ccc(=O)n(-c2ccccc2)c1	inactive	inactive	inactive	inactive	inactive	inactive	inactive	inactive	inactive	–
CC(=O)N(CC(O)CO)c1c(I)c(C(=O)NCCO)c(I)c(C(=O)NCC(O)CO)c1I (stereo not drawn)	inactive	inactive	inactive	inactive	inactive	inactive	inactive	inactive	–	–
O=C1CCCN1C1CCCCC1	inactive	inactive	inactive	inactive	inactive	inactive	inactive	inactive	inactive	–
COC(=O)c1c(Cl)c(Cl)c(C(=O)OC)c(Cl)c1Cl	inactive	inactive and 48.6 µM (active)	inactive	inactive	inactive	inactive	inactive	inactive	inactive	–
O=C1NC(=O)[C@@]2(CCOc3ccc(F)cc32)N1	inactive	inactive	inactive	inactive	–	inactive	inactive	inactive	–	inactive
CCC=O	inactive	inactive	inactive	inactive	–	inactive	inactive	inactive	–	inactive
CC/C=C\CC/C=C/CO	inactive	inactive	inactive	inactive	–	inactive	inactive	inactive	–	–
C=CCCCCCCCCC=O	inactive	inactive	inactive	inactive	–	inactive	inactive	inactive	–	–
c1ccc([C@H]2CN3CCSC3=N2)cc1	inactive	inactive	inactive	inactive	–	inactive	inactive	inactive	inactive	inactive
CCOC(=O)CCC(C)=O	inactive	inactive	inactive	inactive	–	inactive	inactive	inactive	–	inactive
O=S(O)CO	inactive	inactive	inactive	inactive	–	inactive	inactive	inactive	inactive	–
O=c1cc(-c2ccccc2)oc2ccccc12	inactive	24.3 µM (active) and 5.91 µM (active)	inactive	inactive	–	inactive	inactive	inactive	inactive	–
CCCCCSCCCCC	inactive	inactive	inactive	inactive	–	inactive	inactive	inactive	–	inactive
COCCCOCCCOC	inactive	inactive	inactive	inactive	–	inactive	inactive	inactive	inactive	–
